# Assay outcomes as filed in PubChem.
# Rows were chosen to be rich in hits. Some 1.9% of all compounds tested hit in one or more screens of this group.
# EP2 modulator: modulators of human EP2 prostaglandin E2 receptor | P43116 | EP2-expressing cells, cAMP HTRF FRET, PGE2 co-stimulation | induction, % at 25 µM | 260,000 tested, 0.83% active;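 active = compounds whose cAMP rise, as percent of the full-agonist control response, exceeds 60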;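 also: rat C6 glioma line stably carrying human EP2 under a CMV promoter; the protocol text gives 20 µM as final concentration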
# Target sequence (P43116 whole entry, looked up): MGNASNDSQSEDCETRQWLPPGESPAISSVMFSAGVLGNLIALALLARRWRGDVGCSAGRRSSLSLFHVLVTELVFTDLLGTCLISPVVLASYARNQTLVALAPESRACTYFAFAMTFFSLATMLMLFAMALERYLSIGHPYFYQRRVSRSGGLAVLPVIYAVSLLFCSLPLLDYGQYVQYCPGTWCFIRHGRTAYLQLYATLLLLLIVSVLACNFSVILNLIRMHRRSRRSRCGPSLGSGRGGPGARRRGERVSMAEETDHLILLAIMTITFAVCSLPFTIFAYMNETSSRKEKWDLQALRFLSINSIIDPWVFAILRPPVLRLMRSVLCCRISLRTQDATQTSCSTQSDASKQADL
# Calpain2 inh: blocks pig calpain II enzyme activity | purified calpain II, fluorogenic peptide substrate, 30 min | inhibition, % at 16 µM | 220,000 tested, 0.37% active | AID 1236;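 active = inhibition above about 50%, limit read from the data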
# PGE2 EP2 inh: inhibitors of human EP2 prostaglandin E2 receptor. P43116. C6 glioma cells expressing human EP2, cAMP TR-FRET; cells stimulated with saturating PGE2. inhibition, % at 25 µM. 260,000 tested, 0.52% active. AID 1422;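 active = percent inhibition above 40 after rounding to a whole number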;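 also: rat C6 glioma host cells with rolipram phosphodiesterase inhibitor present; the protocol text gives 20 µM as final concentration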
# Furin inhibitor: human furin inhibition. 220,000 tested, 0.061% active. purified furin, fluorogenic substrate cleavage. inhibition, % at 20 µM or 30 µM. P09958. AID 463115; in the data active = inhibition above about 25%
# Efa HMGR inh: E. faecalis class II HMG-CoA reductase inhibition. AID 1066. 190,000 tested, 0.41% active. inhibition, % at 10 µM. purified E. faecalis HMGR, NADPH absorbance 340 nm kinetic;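 active = inhibition above a set limit, the median over all tested compounds plus 3 SD, cut at about 9.5% in these data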;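 also: enzyme runs in reverse so mevalonate oxidation gives rising NADPH absorbance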
# EP2 confirm: EP2 receptor cAMP induction, counter-screens negative | C6 glioma EP2 cells, cAMP HTRF induction; plus low (about EC15) PGE2 agonist | calls only at 20 µM (by protocol) | shares compounds with EP2 modulator | 1,300 tested, 47% active;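 active = cAMP induction above 50% in the main assay while under 30% in all four parallel counter assays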;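 also: rat C6 glioma cells stably expressing human EP2 receptor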
# A number is an active result; i = inactive; nt = no result given; + = active, no number.
SMILES,EP2 modulator,Calpain2 inh,PGE2 EP2 inh,Furin inhibitor,Efa HMGR inh,EP2 confirm
O=S(=O)(Nc1ccccc1N1CCCCC1)c1ccc(Cl)s1,68.8,i,i,i,i,i
CC(C)Cn1c(N)c(C(=O)COC(=O)c2ccccc2Cl)c(=O)n(C)c1=O,i,i,i,i,i,nt
COc1ccccc1NC(=O)c1ccc(CN(c2cc(Cl)ccc2C)S(=O)(=O)c2ccccc2)cc1,i,i,i,i,i,nt
C=CCNC(=S)NNC(=O)C(CCC(C)C)CC(C)O (stereo not drawn),i,i,i,i,i,nt
COc1ccc(S(=O)(=O)N(Cc2cccs2)Cc2cc3cc4c(cc3[nH]c2=O)OCCO4)cc1,i,nt,i,nt,nt,nt
CCC(c1nnnn1C1CCCC1)N(Cc1cccs1)Cc1cc2cc(C)ccc2[nH]c1=O (stereo not drawn),84.1,i,i,i,i,i
CCCn1c(SCC(=O)Nc2nc(C)c(C)s2)nnc1-c1ccco1,i,nt,i,nt,nt,nt
COCCn1c(C)cc(C(=O)CSc2nc3ccccc3c(=O)[nH]2)c1C,i,i,i,i,i,nt
CCC(C)(C)n1nnnc1CN(Cc1ccccc1OC)Cc1cc2cc(C)ccc2[nH]c1=O,i,nt,i,nt,nt,nt
COc1cc(OC)c2c(=O)cc(-c3ccccc3)oc2c1,i,i,nt,i,i,nt
COc1ccc(N(Cc2ccccc2)S(=O)(=O)c2ccc(C)cc2)cc1,69.1,i,i,i,i,+
Cc1ccc(-n2nnc3ccccc3c2=O)cc1C,i,i,i,i,i,nt
Cc1ccccc1C(=N)c1ccccc1Cc1cccc2ccccc12,72,nt,i,nt,nt,+
CCCc1cc(=O)n2[nH]c(NCc3cccs3)nc2n1,71,i,i,i,i,i
CC1CCN(c2ccccc2NC(=O)c2ccc(C#N)cc2F)CC1,i,i,i,i,i,+
CCn1c2ccccc2c2nc3ccccc3nc21,62.4,i,i,i,i,i
COC(=O)CSc1nc(-c2ccccc2)nc2ccc(F)cc12,i,i,i,i,i,nt
O=C(O)c1cccc(NN=C2c3ccccc3-c3ccccc32)c1,75.3,i,i,i,i,i
CCOC(=O)c1sc2nc(C)nc(N3CCN(c4ncccn4)CC3)c2c1C,67.2,i,i,i,i,i
Cn1c(=O)c2c(SCc3cccnc3)nc(CC(C)(C)C)nc2n(C)c1=O,i,i,i,i,i,+
O=C(O)COc1cccc(NC(=O)c2ccccc2)c1,95.7,i,i,i,i,+
CC1(C)Cc2c(C#N)c(N3CCCC3)nc(-c3ccco3)c2CO1,76.2,i,i,i,i,i
C=CCn1cc(-c2ccc(Cl)cc2)cc(C#N)c1=O,i,i,i,i,i,nt
CC(C)c1nc(N2CCN(C(=O)c3ccccc3)CC2)c(C#N)c2c1COC(C)(C)C2,76.9,i,i,i,i,+
CCOC(=O)c1sc(NC(=S)NC(=O)c2ccc(OC(C)C)cc2)nc1C,i,nt,i,nt,nt,nt
SMILES,EP2 modulator,Calpain2 inh,PGE2 EP2 inh,Furin inhibitor,Efa HMGR inh,EP2 confirm
CCn1c(-c2ccccc2)c[nH]c1=S,i,i,i,i,i,nt
CCOC(=O)Cn1nnnc1CN(Cc1ccccc1)Cc1cc2ccc(C)cc2[nH]c1=O,i,nt,i,nt,nt,nt
CC(NCc1cccc(OCc2cccnc2)c1)c1ccc2c(c1)OCCCO2 (stereo not drawn),i,nt,i,nt,nt,nt
CCOC(=O)c1c(NC(=O)CN2CCCCC2)sc2c1CCN(C(=O)OCC)C2,70.5,i,nt,i,i,+
COc1ccc(C)cc1NC(=O)C1CC(=O)OC12CCCCC2 (stereo not drawn),65.4,i,i,i,i,i
O=C(c1ccco1)N(CCC(c1ccccc1)c1ccco1)Cc1ccc(F)cc1 (stereo not drawn),69.7,i,i,i,nt,+
Cc1nc(N2N=C(c3ccc(Cl)cc3)CC2c2ccco2)sc1C(=O)N(C)C (stereo not drawn),72.0,i,i,i,i,+
CN1CCc2cc(O)c(O)cc2C(c2ccccc2)C1 (stereo not drawn),i,nt,i,nt,nt,nt
CCOC(=O)c1sc2ncnc(N3CCN(C)CC3)c2c1C,i,i,i,i,i,nt
CCCCC(CC)CN1CN(CC(CC)CCCC)CC(C)(N)C1 (stereo not drawn),i,nt,i,nt,nt,i
CCN(CC)C(=O)Cn1cc(C(=O)C(=O)NCc2ccco2)c2ccccc21,67,i,i,i,i,i
N#CCSc1nc2sc3c(c2c(=O)n1C1CCCCC1)CCCC3,72.6,i,i,i,i,+
CCOC(=O)c1sc(NC(=O)CCN2CC(C)OC(C)C2)c(C(=O)OCC)c1C (stereo not drawn),i,i,nt,i,i,i
COc1ccc(-n2nc3ccc(NC(=O)c4ccc5c(c4)OCO5)cc3n2)cc1,i,nt,i,nt,nt,nt
CC(C)C(NC(=O)c1ccc(Cl)c(S(=O)(=O)N2CCOCC2)c1)C(C)C,i,nt,i,nt,nt,nt
